PubChem BioAssay AID431 (Sanford-Burnham Center for Chemical Genomics, 2006)
Screen size: about 63,000 compounds; about 1,100 (1.7%) were called active. The list comes from a sample in which actives are over-represented; it also holds similar structures and randomly drawn compounds. Potency and affinity values are given separately. Unmarked numbers belong to inactive results.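 The calls were made as follows: active = compounds whose percent cytotoxicity in the single-dose primary screen, scaled between solvent and toxic-drug controls, exceeds 50; inactive = the rest.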

Test: cytotoxicity in KRAS-transformed pancreatic duct cells, primary screen, cell-based, fluorescence, HTS (AID 431);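 also: 0% = DMSO solvent wells and 100% = doxorubicin-treated wells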
Conditions: HPDE-C7K KRASV12 cells, Alamar Blue viability, 48 h; at 10 µM; hits give high values

| SMILES | cytotoxicity |
| --- | --- |
| CC(=O)c1cccc(NC(=O)NC(C)c2ccncc2)c1 (stereo not given) | -4.4% |
| Clc1ccc(OCc2nn3c(C4CCCCC4)nnc3s2)cc1 | 17.1% |
| Cc1cc(C)nc(NS(=O)(=O)c2ccccc2)n1 | 16.4% |
| COc1cc(S(=O)(=O)N2CCC(N3CCCCC3)CC2)ccc1-n1cnnn1 | 12.7% |
| O=C1C(C=Nc2ccccc2O)=C(O)c2ccccc21 | 13.8% |
| CCOC(=O)Cn1c(-c2nonc2NC(=O)c2ccccc2F)nc2ccccc21 | 41% |
| Cc1c(C(=O)N2CCOCC2)[nH]c2c1C(=O)CC(c1ccccc1Cl)C2 (stereo not given) | 55.9% (active) |
| COc1ccc(-c2nc(CS(=O)CC(=O)NCc3ccco3)c(C)o2)cc1OC (stereo not given) | 1.1% |
| CCOC(=O)N1CCN(c2c(-c3ccccc3)c3cc(Cl)ccc3[nH]c2=O)CC1 | -2.7% |
| CC(C)c1ccc(NC(=O)C(c2ccccc2)N2CCN(C(=O)c3ccco3)CC2)cc1 (stereo not given) | -11.8% |
| O=C(Nc1sccc1C(=O)N1CCOCC1)c1cccnc1 | 10.9% |
| COc1ccccc1-c1noc(-c2ccccc2C(=O)N2CCOCC2)n1 | -11.4% |
| Clc1ccc2nc(N3CCCCC3)sc2c1 | -11.1% |
| CCCCOc1ccc(OCCCC)c2c1NC1(N2)C(=O)N(C(C)=O)c2ccccc21 | 59.6% (active) |
| CCc1c(C)nc2ncnn2c1NCCc1ccc(OC)c(OC)c1 | -12.5% |
| CN(CCOC(=O)c1ccc2c(c1)OCCO2)Cc1ccccc1 | -8% |
| CCOC(=O)C(CCSC)NC(=O)CN (stereo not given) | -9.8% |
| O=C1CC(SCc2nc3ccccc3[nH]2)C(=O)N1c1cccc(F)c1 (stereo not given) | -0.8% |
| COC(=O)c1ccc(C(=O)OC)c(NS(C)(=O)=O)c1 | -2.8% |
| COc1ccc(OC)c(Nc2nc(-c3cccs3)cs2)c1 | 54.9% (active) |
| CC(C)(C)C(=O)Cn1c(NCCCO)nc2ccccc21 | -18.5% |
| Nc1nonc1C(=O)NCCN=Cc1cc(Cc2ccccc2)cc(Br)c1O | 82.8% (active) |
| O=C(c1c(O)c2ccccc2oc1=O)C1CCC1 | 6.1% |
| COc1cccc(C2=CC(c3cccc(OC)c3OC(F)F)n3nnnc3N2)c1 (stereo not given) | -13.8% |

| SMILES | cytotoxicity |
| --- | --- |
| CC(C)c1nnc(NC(=O)c2c(O)c3cccc4c3n(c2=O)CCC4)s1 | 49.4% |
| Cc1cc2cc(CN(Cc3ccc4c(c3)OCO4)C(=O)c3ccco3)c(=O)[nH]c2cc1C | 22.5% |
| CCN1CCN(c2ncnc3c2cnn3-c2ccc(C)cc2C)CC1 | 11.6% |
| Clc1ccc(-c2noc(CN3CCCC3)n2)cc1 | -4.3% |
| Cc1ccc(CNC(=O)CCS(=O)(=O)c2ccc(Br)s2)o1 | -4.2% |
| CCc1ccc(-n2c(SCC(=O)Nc3cc(C)[nH]n3)nc3[nH]ncc3c2=O)cc1 | -4.9% |
| CCOc1ccc(C(=O)N2CCN(c3ccccc3)CC2)cc1OCC | -18% |
| Cn1c(=O)c2c(SCc3cccnc3)nc(C3CC3)nc2n(C)c1=O | -15.9% |
| Cc1ccc(S(=O)(=O)Nc2cccc(-c3cn4ccsc4n3)c2)cc1 | 64% (active) |
| CN(CCCn1c(=S)[nH]c2ncccc2c1=O)Cc1ccccc1 | -13.7% |
| FC(F)(F)c1cc(-c2ccco2)nc(NCc2ccccc2)n1 | 8.4% |
| Cc1cc(C)nc(NCCCc2ccccc2)n1 | -12.4% |
| CC(C)C(=O)NC(c1ccco1)c1ccc2cccnc2c1O (stereo not given) | -36.3% |
| CCC(=O)Nc1ccc(OC)cc1OC | -5.2% |
| COc1ccc(Nc2cc(C)nc(-n3nc(C)cc3C)n2)cc1 | 79.2% (active) |
| COc1ccc(S(=O)(=O)N2CCN(c3ncnc4c(-c5ccccc5)nsc34)CC2)cc1 | -20.8% |
| CC(C)OC(=O)CSc1nnc(-c2ccc(Cl)cc2Cl)n1N | -9.9% |
| O=C1c2[nH]nc(-c3ccccc3O)c2C(c2cccc(Cl)c2)N1CC1CCCO1 (stereo not given) | 38.2% |
| COc1cccc(NC(=O)NCc2cccn2C)c1 | -7% |
| CC(=O)Nc1ccc(S(=O)(=O)N2CCC(NC(C)=O)(c3cccc(F)c3)CC2)cc1 | 8% |
| CCOC(=O)N1CCN(C(=O)c2ccc3c(c2)NC(=O)C(N2CCOCC2)S3)CC1 (stereo not given) | -7.4% |
| Nc1nnnn1/N=C/C=C/c1ccccc1 | -19.8% |
| c1cncc(-c2nc(NCc3ccco3)c3ccccc3n2)c1 | 10.1% |
| CCCNc1nc2c(c(=O)[nH]c(=O)n2C)n1Cc1ccc(F)cc1 | 8.2% |

| SMILES | cytotoxicity |
| --- | --- |
| O=C(c1cccc(F)c1)N1CCN(c2cccc(Cl)c2)CC1 | 26.8% |
| Cn1c(NCCCN2CCOCC2)nc2c1c(=O)n(Cc1ccc(Cl)c(Cl)c1)c(=O)n2C | 54.6% (active) |
| Cc1cccc2sc(NC(=O)CN(C)S(=O)(=O)c3cccs3)nc12 | 28.8% |
| Cc1noc(C)c1CSc1ncnc2ccccc12 | 18.6% |
| CSCC[C@@H](Nc1nc(-c2ccccc2)nc2c1oc1ccccc12)C(=O)O | 20% |
| CCOC(=O)Cc1nn2c(=O)cc(C)nc2s1 | -0.8% |
| O=C(CN1CCN(c2ccccc2)CC1)Nc1cccc(C(F)(F)F)c1 | 4.9% |
| CC1Oc2ccccc2N(Cc2ccccc2F)C1=O (stereo not given) | 3.3% |
| Cc1ccc2nc(NCc3ccco3)c(C=NCc3ccco3)c(=O)n2c1 | -7.1% |
| Nc1c(C(=O)NC2CCCCC2)c2nc3ccccc3nc2n1/N=C/c1ccco1 | 4.7% |
| CNc1oc(Cc2cccc3ccccc23)nc1C#N | 14.7% |
| COc1ccc2c3c(cccc13)OCC2=O | 18.6% |
| C=CCN(CC=C)S(=O)(=O)c1ccc2nc(NC(=O)C(C)C)sc2c1 | 69.9% (active) |
| O=C1N(CC(=O)N2CCc3ccccc32)CCN1Cc1ccccc1Cl | -7.2% |
| CCc1nc(NC2CCCCC2)c(C#N)c2c1COC(C)(C)C2 | 62% (active) |
| COc1ccc(NC(=O)C2CCCN(S(=O)(=O)c3cnc[nH]3)C2)cc1 (stereo not given) | -5.3% |
| CCOC(=O)N1CCN(C(=O)C2COc3ccccc3O2)CC1 (stereo not given) | 11.8% |
| O=C(Nc1cccc(NC(=O)c2ccc(-c3cccc(Br)c3)o2)c1)c1ccco1 | 66.3% (active) |
| O=C1CC(N2CCN(c3ccc(F)cc3)CC2)C(=O)N1Cc1cccs1 (stereo not given) | -7.6% |
| CCOc1ccccc1-c1nnc(SCC(=O)Nc2ccccc2)o1 | -17.6% |
| COc1ccc(C(=O)N2CCc3cc(OC)c(OC)cc3C2)cc1OC | -3.5% |
| Cc1nc(NCC2CCCO2)c2nnn(Cc3ccccc3)c2n1 (stereo not given) | -0.3% |
| COc1ccc(C2C(C#N)=C(C)NC3=C2C(=O)c2ccccc23)cc1 (stereo not given) | 53.8% (active) |
| COc1ccc(OC)c(S(=O)(=O)NCc2cn3c(C)csc3n2)c1 | -5.8% |

| SMILES | cytotoxicity |
| --- | --- |
| Cc1ccc(C(=O)CSC2=C(C#N)C(c3ccco3)C3=C(CCCC3=O)N2)cc1 (stereo not given) | 77.3% (active) |
| COc1ccc(NS(=O)(=O)c2cc(C)ccc2NC(=O)c2cc(C)oc2C)cc1 | 69.4% (active) |
| COc1ccc(C2/C(=C(/O)c3ccc(C)cc3)C(=O)C(=O)N2C)cc1 (stereo not given) | -6.1% |
| CC(C)(O)c1cc(=O)sc2nc3ccccc3n12 | -10.2% |
| CCn1c2ccccc2c2cc(NC(=O)N3CCOCC3)ccc21 | -7.1% |
| O=S(=O)(c1ccc(S(=O)(=O)N2CCCC2)cc1)N1CCCCCC1 | -15% |
| CC(=O)C1=C(O)C(=O)N(CCN(C)C)C1c1ccc(Cl)cc1 (stereo not given) | 1% |
| CCOC(=O)c1[nH]c2ccc(F)cc2c1NC(=O)CN1CCc2cc(OC)c(OC)cc2C1 | -3.4% |
| CCOC(=O)N1CCC(NC(=O)c2cc(C(=O)Nc3ccc(OCC)cc3)ccc2CO)CC1 | 1.5% |
| Cc1cccc2cc(C#N)c(SCC(=O)N3CC(=O)Nc4ccccc43)nc12 | 65% (active) |
| CCC(C)OC(=O)c1[nH]c2c(c1C)C(=O)CC(c1ccc(N(C)C)cc1)C2 (stereo not given) | 4.6% |
| Cc1onc(-c2ccccc2Cl)c1C(=O)NCc1ccc(S(N)(=O)=O)cc1 | -0.7% |
| Cc1ccc(C(=O)CSC2=C(C#N)C(c3ccco3)C3=C(CC(C)(C)CC3=O)N2)cc1 (stereo not given) | 18.2% |
| CCOC(=O)C1CCN(Cc2nc3ccccc3c(=O)n2-c2ccc(OCC)cc2)CC1 | 7.8% |
| COc1cccc(N2CC(O)Cn3c2nc2c3c(=O)n(CCCc3ccccc3)c(=O)n2C)c1 (stereo not given) | 7.7% |
| COc1ccc(S(=O)(=O)N(C)CC(=O)Nc2cccc(C(C)=O)c2)cc1 | -14.2% |
| Cc1ccc(NC(=O)CSc2nccc(=O)[nH]2)c(S(=O)(=O)N2CCOCC2)c1 | 2.7% |
| Cc1cnc(NC(=O)c2c(O)c3cccc4c3n(c2=O)CCC4)s1 | 91.8% (active) |
| CCOC(=O)C1CCCN(S(=O)(=O)Cc2ccccc2)C1 (stereo not given) | -14.4% |
| O=C(Nc1ccc2c(c1)OCO2)C1CCCN(S(=O)(=O)c2cccs2)C1 (stereo not given) | 0.2% |
| CCN(CC)S(=O)(=O)c1ccc(NC(=O)Cn2cnc3ccccc3c2=O)cc1 | -6.7% |
| Cc1c(C(=O)OCC2CCCO2)[nH]c2c1C(=O)CC(c1ccc(N(C)C)cc1)C2 (stereo not given) | 3.2% |
| CC1CCCCC1NC(=O)Cn1[nH]c(=O)c2ccccc2c1=O (stereo not given) | 0.5% |
